Data as given in PubChem BioAssay AID687014 (The Scripps Research Institute Molecular Screening Center, 2013).
About 6,800 (1.8%) of roughly 370,000 compounds were called active.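 Rule for the calls: active = activation above a cutoff set at the mean of all screened compounds plus 3 SD (cut at about 10% in these data); inactive = the rest.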 What follows is part of a selection rich in actives, with near analogues and random picks from the rest.

System: Nuclear hormone receptor DAF-12 (Heterodera glycines), GAL4 fusion
Assay: H. glycines DAF-12 receptor agonists, primary screen, cell-based, luminescence, HEK293, GAL4 fusion, UAS-luciferase (AID 687014);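 note: 0% = DMSO wells and 100% = sodium butyrate wells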
Conditions: HEK293 GAL4-hgDAF12 UAS-luciferase reporter, agonist luminescence; at 6.8 µM; active compounds read high; normalized to butyrate control

Row | SMILES | activation
1 | O=C1Nc2ccccc2OC1CC(=O)N1CCCCCCC1 (centres undefined) | 3.97% (inactive)
2 | COc1ccc(C(=O)C2CCCN(C(=O)c3cc(C)on3)C2)cc1F (centres undefined) | -1.33% (inactive)
3 | N#Cc1cccc(C(=O)NCC2CCN(C(=O)C(=O)c3cc4ccccc4o3)CC2)c1 | -0.57% (inactive)
4 | O=C(Nc1ccc(Cl)cn1)c1ccc2c(c1)OCCO2 | 18.1% (active)
5 | CN(C)c1ccc(-c2nnc(-c3cccnc3)o2)cc1 | 10.8% (active)
6 | O=C(C(=O)N1CCC(CNC(=O)c2cccnc2Cl)CC1)c1cccs1 | 1.44% (inactive)
7 | CCOC(=O)C1=CN(Cc2ccc(Br)cc2)S(=O)(=O)N(C)C1C (centres undefined) | 0.23% (inactive)
8 | Cc1ccc(N)cc1CN1CCN(c2ncc(Cc3ccccc3)cn2)CC1 | 0.77% (inactive)
9 | Cc1cccc(NC(=O)/C=C/c2ccc3c(c2)OCO3)n1 | 17.7% (active)
10 | COC(=O)Cc1nnn2c1[C@H](C)[C@H](c1ccccc1[N+](=O)[O-])OCC2 | -0.34% (inactive)
11 | CCc1ccc(CNC(=O)CCc2nc(-c3cccs3)no2)cc1 | 1.81% (inactive)
12 | COc1ccccc1Oc1ccc(N/C=C2/CCCC2=O)cc1 | 2.59% (inactive)
13 | CC(c1ccccn1)N(CCN(C)C)C(=S)Nc1ccccc1F (centres undefined) | 0.46% (inactive)
14 | COc1ccc(C(=O)Nc2ccc(-n3nncc3C(C)(C)C)cc2)cc1 | -2.44% (inactive)
15 | COc1ccc(/C=N/NC(=O)Cn2cc(C(F)(F)F)ccc2=O)cc1 | -5.01% (inactive)
16 | Cn1c(=NC(=O)c2cnccn2)sc2ccccc21 | 9.34% (inactive)
17 | Cc1ccc(Cn2cc(CN3[C@@H](C)COc4cc(Br)ccc4S3(=O)=O)nn2)cc1 | -0.49% (inactive)
18 | CCCCCCCCN1C(=O)[C@@H](CC(=O)NCc2ccc(C)o2)C[C@@]2(C(=O)OC)C1=C[C@H](C(C)(C)C)O[C@@H]2C | -0.08% (inactive)
19 | COc1ccc(/C=C2\N=C3CCCN3C2=O)cc1 | 13% (active)
20 | O=C(CCc1c[nH]c2ccccc12)NCCOc1ccccc1 | 3.15% (inactive)
21 | COc1ccc(-c2cc(-c3nnc(SCC(=O)Nc4cccc5ccccc45)n3N)[nH]n2)cc1 | -0.33% (inactive)
22 | CN(C(=O)COC(=O)c1cc(=O)[nH]c2ccccc12)C1CCCCC1 | 6.7% (inactive)
23 | Cc1ccc(NC(=O)N2c3ccccc3SC2c2ccco2)c(C)c1 (centres undefined) | -2.03% (inactive)

Row | SMILES | activation
24 | COc1ccc(-n2c(SCC(=O)NC3CCCC3)nnc2-c2ccncc2)cc1 | -0.49% (inactive)
25 | Nc1nc(SCC(=O)Nc2ccc(Cl)c([N+](=O)[O-])c2)n[nH]1 | -3.01% (inactive)
26 | O=C(NCCc1ccc(F)cc1)c1ccc2nccnc2c1 | 15.2% (active)
27 | Cc1ccc2c(c1)N(CC(=O)NCCc1ccc(Cl)cc1)C(=O)c1cccnc1O2 | 0.09% (inactive)
28 | COc1ccc2nc(-c3ccccn3)ccc2c1 | 14.8% (active)
29 | O=C(NCCC1=CCCCC1)c1ccc(Cl)c([N+](=O)[O-])c1 | 4.8% (inactive)
30 | O=C(NC1CC1)c1ccc(-c2ccccc2)cc1 | 9.69% (inactive)
31 | CCOC(=O)c1csc(NC(=O)C2CCCN(S(=O)(=O)c3ccc(Cl)s3)C2)n1 (centres undefined) | -0.73% (inactive)
32 | CCOC(=O)N1CCN(S(=O)(=O)c2ccc(C(=O)Nc3ccc(F)cc3F)cc2)CC1 | 3.94% (inactive)
33 | O=C(c1ccccc1)C(O)(CN1CCCCC1)c1ccccc1 (centres undefined) | -0.03% (inactive)
34 | O=C(c1c[nH]c2ccccc12)N1CCC(Oc2cccnc2)CC1 | 4.09% (inactive)
35 | O=C(NCCC1=CCCCC1)c1ccc(-n2cncn2)cc1 | 11.6% (active)
36 | CCOC(=O)c1c(C)[nH]c(C2=NNC(=NC(C)COC)SC2)c1C (centres undefined) | 12.9% (active)
37 | C=CCNc1cnn(-c2ccc(C)cc2)c(=O)c1Cl | 12.7% (active)
38 | C[C@H](CO)N1C[C@H](C)[C@@H](CN(C)C(=O)Nc2ccccc2F)OCc2cn(nn2)CCCC1=O | 4.8% (inactive)
39 | O=c1c(-c2ccccc2)coc2cc(O)ccc12 | 11.4% (active)
40 | COc1ccc(C(=O)Nc2sc(C)c(C)c2CN2CCOCC2)cc1 | 11.8% (active)
41 | O=C(NCCCN1CCOCC1)c1cc(-c2ccccc2F)no1 | 14.2% (active)
42 | Cc1cc(C)cc(N(CC(=O)NC2CCCC2)C(=O)CCC(=O)Nc2cc(C)on2)c1 | -1.1% (inactive)
43 | CCOC(=O)N1CCN(C(=O)C[C@@H]2C(=O)N(CCc3ccc(Cl)cc3)C3=CCCC[C@]32C(=O)OCC)CC1 | -0.14% (inactive)
44 | CNC(=O)/C(=C\C=C\c1ccccc1)NC(=O)c1ccc([N+](=O)[O-])cc1 | 1.17% (inactive)
45 | CC(C)CC(=O)N1CCC(O)(CS(=O)(=O)Cc2ccccc2)CC1 | -2.29% (inactive)
46 | COc1ccc(NC(=O)CN(Cc2ccccc2)S(C)(=O)=O)cc1OC | 0.79% (inactive)

Row | SMILES | activation
47 | C=C(C)C1CC23C(=O)C4(C(=O)c5ccccc5)C[C@@]5(C)CCC(CC2C1(C)C)(C4=O)C35OC (some centres undefined) | -0.57% (inactive)
48 | COc1ccnc(NC(=S)N2CCN(c3ncc(C(F)(F)F)cc3Cl)CC2)c1 | 2.05% (inactive)
49 | Cc1ccccc1NC(=O)C1CCN(c2ncccn2)CC1 | 2.53% (inactive)
50 | COc1ccc(C(=O)Nc2nncs2)c(OC)c1 | 10.4% (active)
51 | COc1ccc(C(C)(NC(C)=O)c2nc(-c3ccc(S(C)(=O)=O)cc3)cs2)cc1 (centres undefined) | -0.04% (inactive)
52 | COc1cc(SC)ccc1C(=O)Nc1nc(C)cs1 | -15.3% (inactive)
53 | Cc1ccc(NC(=O)CC2C(=O)N(Cc3ccccc3)C(=S)N2NC(=O)c2cccc(F)c2)c(C)c1 (centres undefined) | -3.58% (inactive)
54 | CCc1c(C)nc2cc(C)[nH]n2c1=O | -1.41% (inactive)
55 | CC(=O)N1Cc2cc(C(=O)NCc3cccc(F)c3)nc(-c3cccc(C4=CCCC4)c3)c2[C@H]1CCO | -1.83% (inactive)
56 | COc1ccc(-n2c(SCC(=O)Nc3ccc4c(c3)OCCO4)nnc2-c2ccc(Cl)cc2)cc1 | -1.31% (inactive)
57 | CC(C)c1ccc(Nc2nnc(SCC(=O)c3nnc(-c4ccccc4)o3)s2)cc1 | 17.7% (active)
58 | Oc1ccc(-n2nnnc2SCc2c(F)cccc2Cl)cc1 | 0.63% (inactive)
59 | COc1ccc(S(=O)(=O)N[C@@H]2C=C[C@@H](CC(=O)N3CCc4ccccc4C3)O[C@@H]2CO)cc1 | -1.55% (inactive)
60 | O=C(Nc1ccc2ccccc2c1[N+](=O)[O-])c1ccccc1 | 15.2% (active)
61 | OCC[C@H]1C[C@@H](O)[C@H](O)[C@]2(OCCCc3ccccc32)O1 | -1.3% (inactive)
62 | Cc1c(Br)c([N+](=O)[O-])nn1CC(=O)N1CCN(Cc2ccccc2)CC1 | 4.33% (inactive)
63 | CCN(CC)S(=O)(=O)c1ccc(NC(=O)CN(c2cccc(F)c2)S(C)(=O)=O)cc1 | -0.33% (inactive)
64 | Cc1ccc(-c2nnc(-n3nnc4ccccc43)c3ccccc23)cc1 | 0.07% (inactive)
65 | C[N+](C)(C)CCNC(=O)c1c[nH]c2ccccc12 | 0.11% (inactive)
66 | Cc1csc(SCC(=O)Nc2ccc(C)c(S(=O)(=O)N(C)C)c2)n1 | 0.79% (inactive)
67 | CC(C)Cn1c(N2CCN(C(=O)/C=C/c3ccccc3)CC2)nc2ccccc21 | -3.13% (inactive)
68 | O=C(NCCC1=CCCCC1)C1CCN(S(=O)(=O)c2ccc(Cl)s2)CC1 | -1.78% (inactive)
69 | CCOC(=O)c1cc(C(C)C)sc1NC(=O)COC(=O)c1nccnc1N | 0.71% (inactive)

Row | SMILES | activation
70 | O=C(c1cnn(-c2ccc(Cl)cc2)c1)c1ccccc1O | 18.6% (active)
71 | Cc1ccc(-n2c(C)cc(C(=O)CSc3nnc4ccccn34)c2C)cc1 | 11.6% (active)
72 | O=C(N[C@H](C(=O)N1CCC[C@H]1C(=O)NCCc1ccccc1Cl)c1ccccc1)c1ccccc1 | -3.35% (inactive)
73 | COC(=O)C1=C(C)N(Cc2ccc(C(F)(F)F)cc2)C(=NCc2ccccc2)NC1c1ccccc1C(F)(F)F (centres undefined) | 1.9% (inactive)
74 | CC(=O)N1C(C)c2ccccc2C(C)(C)CC12CCCCC2 (centres undefined) | -2.75% (inactive)
75 | Cc1ccc(NC(=O)Nc2cc(C)nn2-c2ccccc2)cc1 | 0.6% (inactive)
76 | O=S1(=O)c2c(cccc2N2CC[C@H](O)C2)O[C@@H]2CCN1C2 | -2.37% (inactive)
77 | CCOC(=O)C1CCN(C(=O)c2ccccc2N(C)S(=O)(=O)c2ccccc2)CC1 | 0.69% (inactive)
78 | COc1cc(CN2CCNC(=O)C2CC(=O)NCCc2ncccc2C)cc(OC)c1 (centres undefined) | -1.06% (inactive)
79 | COC(=O)N/N=C/c1cn(CCCOc2ccc(C)cc2)c2ccccc12 | 15% (active)
80 | O=C(OCc1ccc(-c2ccccc2)cc1)c1cccc(O)c1 | 7.53% (inactive)
81 | Nc1ncnc2c1ncn2[C@@H]1O[C@H](C(=O)N[C@@H](CCc2ccccc2)C(=O)N2CCCN(Cc3cccs3)CC2)[C@@H](O)[C@H]1O | 1.83% (inactive)
82 | C[C@H]1CN([C@@H](C)CO)C(=O)CCCn2nncc2CO[C@@H]1CN(C)C(=O)Nc1ccc(N2CCN(C)CC2)cc1 | -1.55% (inactive)
83 | Cc1ccc(C(=O)NC(=S)Nc2ccccc2C)cc1 | 12.1% (active)
84 | COc1ccc(-c2ccc3c(n2)CCCN3S(=O)(=O)c2ccc(C)cc2)cc1 | 1.42% (inactive)
85 | O=C(NCc1cccs1)C1CCCN(S(=O)(=O)c2ccc([N+](=O)[O-])cc2)C1 (centres undefined) | -1.45% (inactive)
86 | COC(=O)c1ccccc1SC1CC(=O)N(c2cccc(C)c2)C1=O (centres undefined) | -0.2% (inactive)
87 | CCOC(=O)c1cc2c(nc1NC(=S)Nc1ccccc1)CC(C)(CC)OC2 (centres undefined) | -0.06% (inactive)
88 | CNc1cncc(-c2cccc(C(=O)N3CCOCC3)c2)n1 | -2.58% (inactive)
89 | Cc1ccc(S(=O)(=O)NCc2cn3ccsc3n2)c(C)c1 | -0.36% (inactive)
